ELG1 DNA repair = ELG1-dependent DNA repair inhibition; AID 504467; Potency, µM (highest dose often 46.1 µM), inactives show at the top dose activity change, negative = inhibition, actives largely listed as inhibitors; 330,000 tested, 2.3% active; HEK293T ELG1-luciferase reporter, luminescence, 16 h; DNA damage induced by 5-fluorouridine; further: potency means the concentration at half of the fitted maximal effect; nearly all actives have a fitted effect of over 55% in size
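HEK293T cells expressing luciferase-tagged ELG1 (2,000/well) received 5-Fluorouridine plus compound or DMSO for 16 hr at 37 °C. Luciferase was read by ONE-Glo luminescence after 30 min at room temperature.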
IL-1B inflam inh = inflammasome signaling inhibition, IL-1 beta readout; THP-1 LPS/ATP IL-1B secretion, AlphaLISA, 16 h; active compounds read low; activity change, % at 57.5 µM; 360,000 tested, 4.7% active; AID 743279; in the data active means activity change below about -50%; inconclusive means mostly about -30% to -49%
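THP-1 cells pretreated 1 hr with compounds (up to 57.5 uM final), then stimulated with LPS (250 ng/mL final) plus ATP (1.25 mM final); secreted IL-1B measured by AlphaLISA after 16 hr, decreased signal indicating inhibition.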
TDP1 cell noCPT = qHTS for Inhibitors of human tyrosyl-DNA phosphodiesterase 1 (TDP1): qHTS in cells in absence of CPT; DT40 Tdp1-/- hTDP1 cells, no CPT, ATP luminescence, 48 h; 420,000 tested, 15% active; Potency, µM (top dose mostly 46.2 µM), inactives show top-dose activity change, negative = growth inhibition, usual class: inhibitors; further: potency means the concentration at half of the fitted maximal effect; nearly all actives have a fitted effect of over 55% in size
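Cells were dispensed at 400 per well, compounds added by pin tool, plates incubated ≥48 hr at 37 °C, then CellTiter-Glo added for 30 min at room temperature before luminescence reading. Line: DT40 Tdp1-/- complemented with hTDP1; camptothecin omitted.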
TDP1 cell CPT = growth inhibition of DT40 Tdp1-/-;hTDP1 cells with camptothecin (screen for TDP1 inhibitors) | AID 686979 | Potency, µM (top dose mostly 46.2 µM), for the others: at the top dose activity change, negative = growth inhibition, hits mostly inhibitors | chicken DT40 Tdp1-/-;hTDP1 cells + 20 nM CPT, ATP luminescence, 48 h | 420,000 tested, 12% active; further: potency means the concentration at half of the fitted maximal effect; nearly all actives have a fitted effect of over 55% in size
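Cell growth measured by CellTiter-Glo luminescence after a minimum 48 h, 37 C compound exposure with 20 nM CPT in Tdp1-knockout DT40 cells stably expressing hTDP1, seeded 400/well; qHTS titration format.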
HT1080 IDH1KD tx = HT-1080 IDH1 knockdown cell toxicity (counter line); HT-1080 IDH1 knockdown viability, ATP luminescence, 48 h; AID 686971; 360,000 tested, 2% active; Potency, µM (top dose mostly 46.1 µM), for the others: at the top dose activity, negative = toxicity, hits mostly cytotoxic;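 further: potency means the concentration at half of the fitted maximal effect; 0% = DMSO wells and -100% = cell-free medium wells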
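CellTiter-Glo luminescence after 48 h compound exposure at 37 degrees C of IDH1-knockdown HT-1080 cells in 5% FBS RPMI. %Activity scaled between DMSO wells and cell-free media wells, with curves fitted and assigned curve classes.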
HT1080NT lethal = kills 2HG-producing HT-1080-NT fibrosarcoma cells; HT-1080-NT fibrosarcoma viability, CellTiter-Glo ATP luminescence, 48 h; Potency, µM (titrated, usually from 46.1 µM), for inactives: at the top dose activity, negative = less viability, actives largely listed as cytotoxic; 360,000 tested, 1.6% active; AID 686970;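 further: NT is the 2HG producing partner of a matched IDH1 knockdown line; potency means the concentration at half of the fitted maximal effect; 0% = DMSO-treated cells and -100% = media-only wells without cells; nearly all actives have a fitted effect of over 55% in size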
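HT-1080-NT; 750 cells/well; 5% FBS RPMI; 48 h compound, 37 degrees C; CellTiter-Glo luminescence; curve fitting and curve-class assignment.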
An asterisk follows results filed as active; ? = inconclusive; . = no result given; [ ] = dose if it differs, or a comment. Most compounds without a hit are left out; they make up all but 19% or so of the library. Unless noted, the call rests on the fitted dose curve; in most records, active means well fitted curve in the direction sought with a large enough effect; inconclusive means small, poorly fitted or top-dose-only effect, or another doubt; inactive means no such curve, though single readings can be large; an effect the other way counts as inactive or inconclusive. Unless noted, on the % scale 0 is the no-effect control and ±100 the full control effect.

SMILES	ELG1 DNA repair	IL-1B inflam inh	TDP1 cell noCPT	TDP1 cell CPT	HT1080 IDH1KD tx	HT1080NT lethal
O=C(NN1C(=O)c2ccccc2NC1c1ccc([N+](=O)[O-])o1)c1ccc([N+](=O)[O-])cc1 (stereo not drawn)	?	-103.8*	8.2µM*	18.4µM*	?	?
CCOc1cc(/C=C/c2ccc3cccc([N+](=O)[O-])c3n2)cc(Cl)c1O	8.2µM*	7.9	?	?	-5.5%	-3.6%
CC(C)CN(C(=O)COC(=O)c1ccccc1SCC(=O)N1CCCC1)C1CCS(=O)(=O)C1 (stereo not drawn)	.	-5.4	-0.4%	-10.9%	-6.5%	-6.3%
CCN(CC)CC(C)(C)C(=O)/C=C/c1ccc(/C=C/C(=O)C(C)(C)CN(CC)CC)cc1	.	-2.7	0.411µM*	0.517µM*	1.64µM*	5.8µM*
CC(C)Cc1nc2oc3c(NCCCN4CCOCC4)ncnc3c2c2c1CCC2	-21.4%	-59.2*	?	15.8µM*	-4.3%	8.4%
COc1cccc(C2c3c(oc4ccccc4c3=O)C(=O)N2Cc2ccco2)c1 (stereo not drawn)	.	-14.0	1.5%	4.3%	15.0%	1.1%
COc1cc(N(C)C)c(OC)cc1C=O	.	.	11.2µM*	15.8µM*	.	.
CCc1nonc1NC(=O)c1oc2c(C)c(C)ccc2c1C	-2.4%	4.1	?	-29.9%	-3.3%	3.7%
O=C(Nc1ccccc1C(=O)O)c1ccc(Cl)c(S(=O)(=O)N2CCOCC2)c1	-0.3%	14.9	?	?	9.9%	6.6%
CN1CCN(c2ccc(C(F)(F)F)cc2NC(=O)Nc2ccccc2)CC1	5.9%	-84.4*	?	?	-26.9%	?
CCOCCCNC(=O)C1CCN(c2nn3cc(-c4ccc(F)cc4)nc3s2)CC1	.	.	14.6µM*	20.6µM*	.	.
CN1C(=O)c2cccc3c(S(=O)(=O)NCCc4ccccc4)ccc1c23	3.0%	15.0	20.6µM*	?	-15.3%	-1.9%
COc1ccc(S(=O)(=O)N2CCCC2CNC(=O)C(=O)NCc2ccccc2Cl)cc1 (stereo not drawn)	?	-17.9	23.1µM*	?	-21.7%	-20.1%
COc1ccc(N2C(=O)CC(Sc3nc(C)c4c(n3)CCCC4)C2=O)cc1 (stereo not drawn)	?	51.8	23.1µM*	18.4µM*	?	14.6µM*
COc1ccc(CN(C)S(=O)(=O)c2c(C)noc2C)cc1OC	1.6%	34.5	-15.2%	-6.8%	-0.8%	-4.6%
COc1ccc(C(CNC(=O)CNC(=O)c2cccc(Cl)c2)N2CCCC2)cc1 (stereo not drawn)	4.6%	-5.0	-7.5%	0.4%	-1.3%	-7.0%
O=P(c1ccccc1)(c1ccccc1)c1ccccc1C(Br)Br	.	-24.9	?	-41.7%	-16.8%	-4.2%
Cc1ccc(-n2c(C)cc(C(=O)CSc3nncs3)c2C)cc1	?	-2.9	20.6µM*	10.3µM*	?	?
Cc1ccc(OCC(O)CN2CCOCC2)c(C)c1 (stereo not drawn)	7.6%	7.2	-16.0%	-11.1%	1.7%	0.0%
COc1cccc(Nc2nc(NCC3CCCO3)c3ccccc3n2)c1 (stereo not drawn)	?	-121.5*	5.17µM*	6.51µM*	?	-18.4%
CCc1cnc(Nc2nc(C(N)Cc3ccc(F)cc3)cs2)nc1 (stereo not drawn)	.	-62.3*	18.4µM*	11.6µM*	23.1µM*	?
CCN(C(=O)COC(=O)c1oc2ccccc2c1C)c1c(N)n(Cc2ccccc2)c(=O)[nH]c1=O	-27.2%	-1.9	-4.9%	?	-1.1%	-7.8%
O=C1C=C(OCCF)CC(c2ccc(Br)cc2)O1 (stereo not drawn)	.	4.5	9.1%	-9.7%	18.0%	9.7%
O=C(Cn1cncn1)NCC1Cc2cc(-c3ccsc3)cc(Cl)c2O1 (stereo not drawn)	.	.	-15.0%	5.1%[9.04 µM]	.	.
CC(=O)N1CCC(C(=O)Nc2ccc(S(=O)(=O)N3CCCCC3)cc2)CC1	-20.4%	-0.8	?	?	2.3%	0.6%
SMILES	ELG1 DNA repair	IL-1B inflam inh	TDP1 cell noCPT	TDP1 cell CPT	HT1080 IDH1KD tx	HT1080NT lethal
Cc1ccc2ncc(C(=O)NCc3ccccc3Cl)c(=O)n2c1	.	.	-3.5%	-21.4%	.	.
CSc1ccccc1C(=O)OCC(=O)Nc1cccnc1Cl	?	27.8	-18.0%	4.7%	-2.4%	-6.9%
NC(Cc1ccc(C(F)(F)F)cc1)c1csc(NC(=O)Nc2ccccc2)n1 (stereo not drawn)	.	0.0	?	13µM*	16.4µM*	?
O=C(Cc1c(Cl)cccc1Cl)OCC(=O)c1ccc[nH]1	.	-20.3	?	?	-0.1%	11.2%
CC(C)C[C@@H](CN1CCC[C@@H]1CN1C(=S)NC[C@@H]1Cc1ccc(O)cc1)N1C[C@H](Cc2ccc(O)cc2)N(CC2CCCCC2)C1=S	.	-80.5*	16.4µM*	18.4µM*	?	23.1µM*
C/C(=N\NC(=O)c1ccc([N+](=O)[O-])c(C)c1)c1ccccc1Cl	?	-70.1*	20.6µM*	?	-15.0%	-9.7%
Oc1ccc(Cl)cc1CNCc1cccc2ccccc12	28.3%	-21.3	?	?	5.2%	0.0%
O=C(NCC(c1ccco1)N1CCN(c2ccc(F)cc2)CC1)c1ccc2c(c1)OCO2 (stereo not drawn)	?	-6.3	?	?	-13.9%	-2.0%
CCN(C[C@H]1N[C@@](C)(C(=O)OC)[C@H]2C(=O)N(C)C(=O)[C@@H]12)S(=O)(=O)c1ccc(F)cc1	?	6.8	-10.1%	0.8%	6.0%	1.1%

Screens: PubChem, National Center for Advancing Translational Sciences (NCATS)
